In PubChem BioAssay (NCI) one finds growth data, which are given here for 40 molecules.

SMILES strings stand for the structures. The panel holds about 83,000 compounds, 20% with a hit somewhere; the sample as a whole holds those more often.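 Values shown are percent growth following 48 h exposure of cells in 96-well plates to a single concentration of compound; below 10 was considered active.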 Activity calls are given as the source filed them.

The subject of the first assay is A549/ATCC NSCLC. Put plainly: NCI-60 one-dose screen, 48 h (100 = growth as untreated, 0 = no growth, -100 = all killed). Particulars: 10 µM unless noted.
In the case of `ClCCN(CCCl)C(c1ccccc1)c1ccc(Cl)cc1` (configuration not stated), the growth is 88.9% (inactive).
On the same count and under the same terms, the same measure for `CCCCn1cc(C(=O)/C(C#N)=C/c2cc3ccccc3nc2Cl)c2cc(OC)ccc21`: 102% (inactive).
Same read-out and setting: the same measure for `CCCCNCCc1ccccn1`: 100% (inactive).
Still for that read-out and setting: in the case of `CC(=O)C1C(=O)N(C)C(=O)N(C)C1=O` it was 96.1% (inactive).
For the molecule `CC1(C)N=C(N)N=C(N)N1c1cccc(C(=O)Nc2cccc(S(=O)(=O)F)c2)c1`, the growth is 104% (inactive).
The same measure, in the same setting: the same measure for `C[C@]12CC[C@@H]3C4=C(CC[C@H]3[C@@H]1CC[C@@H]2O)CC(=O)CC4`: 98.4% (inactive); for `Oc1ccccc1OB(Oc1ccccc1O)N(CCCl)CCCl`: 67% (inactive); for `NC(Cc1ccc2c(c1)OCO2)c1ccc2c(c1)OCO2` (configuration not stated): 104% (inactive).
Same read-out and setting: the same measure for `COc1ccc(-c2ccc(OC)c(OC)c2OC)cc1`: 38.2% (inactive); for `CC[C@@]1(C2O[C@@H](C3O[C@@](O)(CC)[C@H](C)C[C@@H]3C)C[C@@H]2C)CC[C@H]([C@]2(C)CCC3(C[C@H](O)[C@@H](C)[C@@H]([C@H](C)[C@@H](OC)[C@H](C)C(=O)O)O3)O2)O1` (some centres not stated): 17.6% (inactive).
As to `CC1(C)N=C(N)N=C(N)N1c1ccc(CCCCc2ccc(S(=O)(=O)F)cc2)c(Cl)c1`, the growth was 8.36% (active).
The same measure, in the same setting: the same measure for `COc1ccc(C2=NN(c3ccccc3)C(c3sc(N(CCCl)CCCl)nc3Cl)C2)cc1` (configuration not stated): 85.6% (inactive); for `N#CC1c2ccccc2C=CN1C(=O)c1ccc(N(CCCl)CCCl)cc1` (configuration not stated): 79% (inactive).
Still for that read-out and setting: the same measure for `CSc1ccccc1NP1(=O)OCC(C)([N+](=O)[O-])CO1` (configuration not stated): 95.9% (inactive); for `Cc1ccc(N)cc1[As]=[As]c1cc(N)ccc1C` (configuration not stated): 69.8% (inactive).
Still for that read-out and setting: the same measure for `C/C(=N/OC(=O)N(C)C)c1cc(Cl)ccc1Cl`: 101% (inactive); for `CCC(C)[C@H]1O[C@]2(C=C[C@@H]1C)C[C@@H]1C[C@@H](C/C=C(\C)[C@@H](OC3C[C@H](OC)C(O[C@H]4C[C@H](OC)[C@@H](O)[C@H](C)O4)[C@H](C)O3)[C@@H](C)/C=C/C=C3\CO[C@@H]4[C@H](O)C(C)=C[C@@H](C(=O)O1)[C@]34O)O2` (some centres not stated): 6.21% (active); for `CC1(C)N=C(N)N=C(N)N1c1ccc(CCCCc2ccc(S(=O)(=O)F)cc2)cc1`: 14% (inactive).
For `Cc1ccc(C(=O)C2CN(C)CCC2(O)c2ccc(C)cc2)cc1` (configuration not stated), the growth is 104% (inactive).
Still for that read-out and setting: the same measure for `O=S(=O)(O)c1ccc(-c2ccc([As](=O)(O)O)cc2)cc1`: 94.4% (inactive); for `O=C1NC(=O)C(CN2C(=O)C3(c4ccccc42)[C@H](Cl)C(=O)N3c2ccccc2)C(=O)N1` (some centres not stated): 77.3% (inactive).
The same measure, in the same setting: in the case of `O=[N+]([O-])c1cc([N+](=O)[O-])c(Cl)c(Cl)c1Cl` it was 80.3% (inactive).
The same measure, in the same setting: in the case of `C=CCC1(CC)C(=O)NC(=S)NC1=O` it was 102% (inactive); in that of `C/C(=N/OC(=O)N(C)C)c1ccc(Cl)cc1Cl`, 97.3% (inactive).
Regarding `CCC[CH2][Sn]([CH2]CCC)([CH2]CCC)[O]C(=O)CC`, the growth was -78.8% (active).
For `O=C(NCc1ccc([N+](=O)[O-])cc1)Nc1ccc(S(=O)(=O)F)cc1`, the growth was 75% (inactive).
Still for that read-out and setting: in the case of `n1nc(-c2nonc2-c2nn[nH]n2)n[nH]1` it was 95.2% (inactive); in that of `CNC(=O)Oc1ccccc1-c1ccccc1`, 96.2% (inactive).
The same measure, in the same setting: the same measure for `CC1(C)N=C(N)N=C(N)N1c1ccc(OCCCCOc2ccc(S(=O)(=O)F)cc2)c(Cl)c1`: 11.2% (inactive); for `CCCCOC(=O)c1ccccc1C(=O)O.CCCCOC(=O)c1ccccc1C(=O)O.[Cu+2]`: 103% (inactive); for `O=[N+]([O-])c1ccc2cnn(CSP(=S)(c3ccccc3)c3ccccc3)c2c1`: 73.3% (inactive).
In the case of `CCN(CC)c1ccc(C=C2C(=O)NC(=S)NC2=O)cc1`, the growth is 89.2% (inactive).
For the molecule `Clc1ccc(SSC(Cl)(Cl)Cl)cc1`, the growth is 100% (inactive).
The same measure, in the same setting: in the case of `[O]=[Sn]([CH]1CCCCC1)[CH]1CCCCC1` it was -83.3% (active).
With `ClCCN(CCCl)c1nc(Cl)c(C2CC(c3ccccc3)=NN2c2ccccc2)s1` (configuration not stated), the growth is 88.9% (inactive).
On the same count and under the same terms, in the case of `CC(=O)C1CCC2C3CC=C4CC(OC(=O)Cc5ccc(N(CCCl)CCCl)cc5)CCC4(C)C3CCC12C` (configuration not stated) it was 131% (inactive); in that of `Cc1ccccc1O`, 100% (inactive).
With `O=[N+]([O-])c1ccccc1N1CCNCC1`, the growth was 95% (inactive).
On the same count and under the same terms, the same measure for `CC(=O)Nc1ccc(C=C2C(=O)NC(=O)NC2=O)cc1`: 100% (inactive).

The subject of another assay is 786-0 renal. The description is as above. Particulars: 10 µM unless noted.
With `ClCCN(CCCl)C(c1ccccc1)c1ccc(Cl)cc1` (configuration not stated), the growth is 87.5% (inactive).
On the same count and under the same terms, the same measure for `CCCCn1cc(C(=O)/C(C#N)=C/c2cc3ccccc3nc2Cl)c2cc(OC)ccc21`: 97% (inactive); for `CCCCNCCc1ccccn1`: 97.6% (inactive); for `CC(=O)C1C(=O)N(C)C(=O)N(C)C1=O`: 107% (inactive).
Still for that read-out and setting: in the case of `CC1(C)N=C(N)N=C(N)N1c1cccc(C(=O)Nc2cccc(S(=O)(=O)F)c2)c1` it was 99.5% (inactive); in that of `C[C@]12CC[C@@H]3C4=C(CC[C@H]3[C@@H]1CC[C@@H]2O)CC(=O)CC4`, 106% (inactive); in that of `Oc1ccccc1OB(Oc1ccccc1O)N(CCCl)CCCl`, 92.3% (inactive).
On the same count and under the same terms, in the case of `NC(Cc1ccc2c(c1)OCO2)c1ccc2c(c1)OCO2` (configuration not stated) it was 98.5% (inactive); in that of `COc1ccc(-c2ccc(OC)c(OC)c2OC)cc1`, 21.3% (inactive).
In the case of `CC1(C)N=C(N)N=C(N)N1c1ccc(CCCCc2ccc(S(=O)(=O)F)cc2)c(Cl)c1`, the growth was 22.1% (inactive).
On the same count and under the same terms, in the case of `COc1ccc(C2=NN(c3ccccc3)C(c3sc(N(CCCl)CCCl)nc3Cl)C2)cc1` (configuration not stated) it was 103% (inactive).
On the same count and under the same terms, the same measure for `N#CC1c2ccccc2C=CN1C(=O)c1ccc(N(CCCl)CCCl)cc1` (configuration not stated): 107% (inactive); for `CSc1ccccc1NP1(=O)OCC(C)([N+](=O)[O-])CO1` (configuration not stated): 113% (inactive).
With `Cc1ccc(N)cc1[As]=[As]c1cc(N)ccc1C` (configuration not stated), the growth was -89.3% (active).
Same read-out and setting: in the case of `C/C(=N/OC(=O)N(C)C)c1cc(Cl)ccc1Cl` it was 97.8% (inactive).
The same measure, in the same setting: the same measure for `CCC(C)[C@H]1O[C@]2(C=C[C@@H]1C)C[C@@H]1C[C@@H](C/C=C(\C)[C@@H](OC3C[C@H](OC)C(O[C@H]4C[C@H](OC)[C@@H](O)[C@H](C)O4)[C@H](C)O3)[C@@H](C)/C=C/C=C3\CO[C@@H]4[C@H](O)C(C)=C[C@@H](C(=O)O1)[C@]34O)O2` (some centres not stated): 0.269% (active); for `CC1(C)N=C(N)N=C(N)N1c1ccc(CCCCc2ccc(S(=O)(=O)F)cc2)cc1`: 25.1% (inactive).
On the same count and under the same terms, in the case of `Cc1ccc(C(=O)C2CN(C)CCC2(O)c2ccc(C)cc2)cc1` (configuration not stated) it was 113% (inactive).
`O=S(=O)(O)c1ccc(-c2ccc([As](=O)(O)O)cc2)cc1`: the growth is 103% (inactive).
In the case of `O=C1NC(=O)C(CN2C(=O)C3(c4ccccc42)[C@H](Cl)C(=O)N3c2ccccc2)C(=O)N1` (some centres not stated), the growth was 94% (inactive).
On the same count and under the same terms, the same measure for `O=[N+]([O-])c1cc([N+](=O)[O-])c(Cl)c(Cl)c1Cl`: 12.2% (inactive); for `C=CCC1(CC)C(=O)NC(=S)NC1=O`: 108% (inactive).
Same read-out and setting: the same measure for `C/C(=N/OC(=O)N(C)C)c1ccc(Cl)cc1Cl`: 100% (inactive).
Same read-out and setting: the same measure for `CCC[CH2][Sn]([CH2]CCC)([CH2]CCC)[O]C(=O)CC`: -94.5% (active); for `O=C(NCc1ccc([N+](=O)[O-])cc1)Nc1ccc(S(=O)(=O)F)cc1`: 80.1% (inactive).
`n1nc(-c2nonc2-c2nn[nH]n2)n[nH]1`: the growth is 99% (inactive).
The same measure, in the same setting: in the case of `CNC(=O)Oc1ccccc1-c1ccccc1` it was 95.9% (inactive).
Regarding `CC1(C)N=C(N)N=C(N)N1c1ccc(OCCCCOc2ccc(S(=O)(=O)F)cc2)c(Cl)c1`, the growth was 20.6% (inactive).
For the molecule `CCCCOC(=O)c1ccccc1C(=O)O.CCCCOC(=O)c1ccccc1C(=O)O.[Cu+2]`, the growth was 106% (inactive).
For the molecule `O=[N+]([O-])c1ccc2cnn(CSP(=S)(c3ccccc3)c3ccccc3)c2c1`, the growth is 88.3% (inactive).
The same measure, in the same setting: the same measure for `NC(=O)C(Cl)Cl`: 107% (inactive); for `CCN(CC)c1ccc(C=C2C(=O)NC(=S)NC2=O)cc1`: 96.7% (inactive).
Still for that read-out and setting: the same measure for `Clc1ccc(SSC(Cl)(Cl)Cl)cc1`: 106% (inactive); for `[O]=[Sn]([CH]1CCCCC1)[CH]1CCCCC1`: -97.6% (active).
Same read-out and setting: the same measure for `ClCCN(CCCl)c1nc(Cl)c(C2CC(c3ccccc3)=NN2c2ccccc2)s1` (configuration not stated): 91.7% (inactive).
Consider `Cc1ccccc1O`, for which the growth is 105% (inactive).
Still for that read-out and setting: in the case of `O=[N+]([O-])c1ccccc1N1CCNCC1` it was 94.1% (inactive); in that of `CC(=O)Nc1ccc(C=C2C(=O)NC(=O)NC2=O)cc1`, 96.3% (inactive).
